# Assay results from PubChem BioAssay AID2314 (National Center for Advancing Translational Sciences (NCATS), 2010).
# Among all 300,000 compounds or so, about 37,000 (12%) were called active. The list comes from a sample in which actives are over-represented; it also holds similar structures and randomly drawn compounds. Unmarked numbers belong to inactive results. Cut-off read from the data, not from the text of the source: active = max response mostly above about 13% (no sharp cut-off); inactive = mostly below about 14%.
# Test: Cycloheximide Counterscreen for Small Molecule Inhibitors of Shiga Toxin; note: read at 38.3 µM for the half of the compounds with a filed dose; 0% is about no effect
# Settings: cell reporter, cycloheximide protein synthesis inhibition counterscreen; hits give high values
row,SMILES,max response
1,Cc1cc(C)cc(N(CC(=O)N2CC=C(c3ccccc3)CC2)S(=O)(=O)c2c(C)noc2C)c1,8.05%
2,CC(=O)[O][Sn]([c]1ccccc1)([c]1ccccc1)[c]1ccccc1,-16.7%
3,COc1ccc(/C=C2\SC(=S)N(CCC(=O)Nc3cccc(C(=O)O)c3)C2=O)cc1OC,1.51%
4,O=C(NCC1COc2ccccc2O1)C1(c2ccccc2)CCCC1 (stereo not drawn),-2.77%
5,COc1ccccc1OCCNc1cc(N2CCOCC2)ccc1[N+](=O)[O-],24.7% (active)
6,COc1cc(Br)c(-c2sc(Nc3ccccc3)n[n+]2-c2ccccc2)cc1OC,1.49%
7,Nc1nnnn1CC(=O)N/N=C/c1ccc(-c2cccc(Cl)c2)o1,12.6%
8,O=C(Nc1ccccc1)c1ccc2nsnc2c1,29.1% (active)
9,Cc1csc(SCC(=O)Nc2sccc2C#N)n1,2.13%
10,C/C(=N\NC(=O)c1cccc([N+](=O)[O-])c1)c1cccnc1,11.9%
11,COc1ccc(/C=N/Nc2nc3ccccc3o2)cc1OC,32.2% (active)
12,CC(C)(C)NC(=O)NC(=O)COC(=O)Cc1c(F)cccc1Cl,6.65%
13,COc1ccc(CCNS(=O)(=O)c2cccc3cccnc23)cc1OC,-1.86%
14,CCCCCCCN=C(C)c1ccccc1O,-3.52%
15,O=C(c1ccc(Cl)cc1)n1cnc2ccccc21,-2.21%
16,O=C(O)COc1ccc(-c2nccc(-c3cccs3)n2)cc1,-3.38%
17,CCc1ccccc1N(CC(=O)NCC1CCCO1)C(=O)CCC(=O)Nc1nccs1 (stereo not drawn),-4.73%
18,Nc1ccc(-c2nnc(-c3ccccc3)o2)cc1,51.7% (active)
19,O=C(Nc1cccc(CCc2ccccn2)c1)c1ccc(Cl)cc1,11%
20,CC(C)c1ccc(NC(=S)NC2CC3C=CC2C3)cc1 (stereo not drawn),51.4% (active)

row,SMILES,max response
1,O=C(CN1CCCCCC1)Nc1ccc(Br)cc1Br,15.8%
2,O=S(=O)(NC1CC1)c1ccc(F)c(F)c1,-2.05%
3,COc1nc(NCc2ccc(Cl)cc2)nc(OC)n1,9.12%
4,COc1ccc(C(=O)Nc2ccc(S(=O)(=O)Nc3onc(C)c3C)cc2)cc1OC,-2.06%
5,Cn1c(SCC(=O)N2CCCC2)nnc1-c1ccc2c(c1)OCO2,18.9% (active)
6,CCN(CC)S(=O)(=O)c1ccc(N2CC(C(=O)NCc3cccnc3)CC2=O)cc1 (stereo not drawn),-8.09%
7,COc1ccc(S(=O)(=O)N2CCSCC2)cc1,-2.78%
8,C/C(=N/OC(=O)c1ccc(Br)cc1)c1ccc(C)cc1,4.97%
9,COc1ccc2[nH]c(=O)c(CN(Cc3cccnc3)S(=O)(=O)c3ccccc3F)cc2c1,-2.1%
10,CCn1c(SCC(=O)Nc2nc(C)cs2)nnc1C(C)NC(=O)c1ccccc1 (stereo not drawn),1.33%
11,O=C(OCCN=C1NS(=O)(=O)c2ccccc21)c1cccc([N+](=O)[O-])c1,0.837%
12,Cc1ccc(N(C(=O)Cc2cccs2)C(C(=O)NCC2CCCO2)c2ccncc2)cc1 (stereo not drawn),30.3% (active)
13,CC(C)C(O)C1CCN(Cc2nc(Cc3ccccc3Cl)no2)CC1 (stereo not drawn),-3.2%
14,CCOc1ccc2[nH]c(C(=O)N/N=C/c3cccc(OC)c3OC)cc2c1,9.3%
15,CCc1c(C)nc(N)n2c(SCC(=O)NC3CCCCC3)nnc12,11.5%
16,Cc1ccc(-c2c3c(=O)n(C)c(=O)n(C)c3cn2-c2ccccc2O)cc1,21.5% (active)
17,CCC(=O)Nc1nnc(S(=O)(=O)N2CCCc3ccccc32)s1,1.29%
18,CC1=C(C)CC(C(=O)NC(C)CCc2ccccc2)C(C(=O)O)C1 (stereo not drawn),12.4%
19,O=C(NC1CCCCC1)c1cc(C2CC2)on1,40.8% (active)
20,C[C@H]1CCC(=O)N([C@H](CSc2ccccc2)Cc2ccccc2)CC1,6.38%

row,SMILES,max response
1,O=c1c2ccccc2nc2n1C(CSCc1cccc(C(F)(F)F)c1)CS2 (stereo not drawn),1.18%
2,Cc1ccc(-n2c(C)cc(/C=N/Nc3ccc([N+](=O)[O-])cn3)c2C)c(C)c1,20.7%
3,O=S(=O)(NC1CCCCC1N1CCC(O)CC1)c1ccc(Cl)cc1 (stereo not drawn),-0.643%
4,CCc1nnc(NC(=O)[C@@H](NC(=O)c2cccc(C)c2)C(C)C)s1,-2.22%
5,Cc1cc(Oc2ccc(Cl)cc2)nc(SCC(=O)c2ccccc2)n1,0.695%
6,O=S(=O)(NCC1CN(S(=O)(=O)c2ccc3c(c2)OCCO3)C1)c1c(F)cccc1F,-7.82%
7,O=C(c1cccs1)N(Cc1cc2ccccc2[nH]c1=O)CC1CCCO1 (stereo not drawn),-1.8%
8,C#CCNc1ccc(C(=O)OCC)cc1,31.8% (active)
9,CC(CCn1cccn1)NC(=O)CCc1nnc(CCc2ccccc2)o1 (stereo not drawn),5.1%
10,O=C(CSC1=Nc2ccccc2C2=NC(CC(=O)NCc3ccco3)C(=O)N12)NCc1ccco1 (stereo not drawn),6.84%
11,COc1ccc(C2=NN(C(=O)c3cccnc3)C(c3ccccc3)C2)cc1 (stereo not drawn),-5.54%
12,O=C(N/C(=C\c1ccc(O)cc1)C(=O)N1CCCCC1)c1ccccc1,-0.421%
13,COc1ccc(-n2nc(C(=O)NCC(=O)N3CCC(C(N)=O)CC3)c3ccccc3c2=O)cc1OC,-3.96%
14,CC(C)CC(=O)N1CCN(Cc2cccc(Cl)c2)CC1,-0.27%
15,COC(=O)/C(=C\Nc1ccccc1)NC(=O)c1ccc(Cl)cc1Cl,16.3%
16,CCc1c(C)sc(NC(=O)c2cccs2)c1C(N)=O,63.8% (active)
17,CC(=O)Nc1cccc(C(=O)OCN2C(=O)c3ccccc3C2=O)c1,-2.39%
18,Cc1ccccc1NCC(=O)N/N=C\c1ccc([N+](=O)[O-])s1,25.2%
